# Among all 68,000 compounds or so, about 2,700 (4%) showed an effect of 50% or more. This excerpt belongs to a sample that is enriched for strong results.
# Tested on: Plasmodium berghei
# Test: Screen against P. berghei liver stage (PbLuc), transformed with Luciferase, at 2uM
# Assay type: functional, HepG2
# Conditions: tested at 2 uM
row,Structure (SMILES),INHIBITION
1,Cc1ccc(CNC2CCCN(Cc3noc(C4CC4)n3)C2)s1 (stereo not drawn),54.29%
2,COCCN1C[C@H]2[C@@H](C1)N(C(=O)CCc1ccccc1)CC[C@H]2OC,25.02%
3,CCC(=O)N1CCC2(COCc3cnc(N4CCOCC4)nc32)C1 (stereo not drawn),35.84%
4,CNC(=O)c1cccnc1N1CCN(Cc2ccccc2)C(CCO)C1 (stereo not drawn),-4.52%
5,CCc1n[nH]c(NC(=O)c2ccc(Cl)cn2)c1Br,-3.87%
6,COc1ccc(C)cc1Nc1nc2c(C)nn(C)c2c(=O)n1C,-103.52%
7,COc1ccccc1Oc1ncccc1CNC(=O)C1(C)CCCNC1 (stereo not drawn),43.27%
8,COCCNC(=O)Nc1ccc(-c2nc(C(C)C)no2)cc1,58.53%
9,Cn1cccc1C(=O)NC[C@H]1C[C@@H]2CN(C(=O)c3ccno3)C[C@H]2O1,50.32%
10,COC(=O)CC(NC(=O)c1ccc(OC)cc1OC)c1cccs1 (stereo not drawn),27.47%
11,Cc1ccc(C(=O)N2CCN(C)C3(CCC(=O)N(C)CC3)C2)c(F)c1 (stereo not drawn),18.22%
12,COc1cccc(OCC(=O)N(C)c2cccnc2N(C)C)c1,-3.66%
13,Cc1cc(CN2CCN(CC3CC3)[C@@H]3CS(=O)(=O)C[C@@H]32)cc(C)c1O,25.45%
14,Cc1ncnc2c1CCN(C(=O)c1ccncc1F)CC2,6.81%
15,CCc1cnc(CNC(=O)NC2CC(C)(C)OC2(C)C)s1 (stereo not drawn),-1.45%
16,O=C(NCc1cccs1)[C@H]1CC[C@@H]2[C@@H](CCN2c2ncccn2)O1,-23.39%
17,CCc1nc(C2CCCN2Cc2ccno2)no1 (stereo not drawn),-62.13%
18,Cc1nn(C)c2c(=O)n(C)c(NCC3CCCO3)nc12 (stereo not drawn),37.45%
19,Cc1noc(C(C)C)c1C(=O)NCCCN1CCC(C)CC1,-15.34%
20,O=C(CCc1nccs1)N1CCN(c2ccccc2F)CC1,44.12%
21,Cc1nnc([C@@H]2C[C@H]3CN(C4CCC4)C[C@H]3O2)[nH]1,4.07%
22,O=C(C1CCOCC1)N1CCc2ncc(CN3CCCC3)n2CC1,-9.48%
23,O=C(Nc1cc(C(F)(F)F)c[nH]c1=O)c1ccco1,56.67%
24,N#CC1(NC(=O)CNCCn2cccn2)CCCCC1,-45.11%
25,CCN(C)C(=O)[C@H]1C[C@@](CC(C)C)(C(=O)OC)N(C)[C@H]1c1cccnc1,59.03%
26,Cc1nnc(NC(=O)NCc2ccnc(N(C)C)c2)s1,29.71%
27,CCCC(=O)NS(=O)(=O)c1ccc(C#N)c(C(F)(F)F)c1,4.68%
28,CCC1(C(=O)O)CCCN(C(=O)c2ccc(O)c(Cl)c2)C1 (stereo not drawn),-2.86%

# From ChEMBL document CHEMBL4513216, “Probing the Open Global Health Chemical Diversity Library for Multistage-Active Starting Points for Next-Generation Antimalarials” (ACS Infect Dis, 2020)
